These results are taken from paper PMC7862700, “An all-to-all approach to the identification of sequence-specific readers for epigenetic DNA modifications on cytosine”.

Experiment in all cases: DAPPL (digital affinity profiling via proximity ligation, sequencing); 10 mM Tris-HCl pH 7.5, 50 mM NaCl, 1 mM DTT, 4% glycerol, room temperature, 30 min; GST-TFs on glutathione beads, 16-mer random dsDNA library, 0.1% formaldehyde crosslink after washing; high values mean tight binding
One experiment has as its target SPI1 (Homo sapiens, UniProt P17947 1-270). As to conditions: protein: recombinant; tags: N-terminal GST; dsDNA, one strand shown. The essentials: (§1)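 Binding signal is each hexamer's read frequency for a factor divided by its frequency in the tag-only sample. The factors were GST-fused human transcription factors from yeast, captured on glutathione beads, DNA-barcoded and pooled with that sample. Pools were incubated with 200 nmole of a random double-stranded 16-mer DNA library in Tris/NaCl/DTT/glycerol buffer at room temperature for 30 min, then washed, crosslinked with 0.1% formaldehyde, proximity-ligated with BsaI/T4 ligase (1 h, 37 °C), PCR-amplified and sequenced on an Illumina NextSeq500.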

The next experiment addresses T1, FEV (Homo sapiens, UniProt Q99581 1-238).
T1 sequence: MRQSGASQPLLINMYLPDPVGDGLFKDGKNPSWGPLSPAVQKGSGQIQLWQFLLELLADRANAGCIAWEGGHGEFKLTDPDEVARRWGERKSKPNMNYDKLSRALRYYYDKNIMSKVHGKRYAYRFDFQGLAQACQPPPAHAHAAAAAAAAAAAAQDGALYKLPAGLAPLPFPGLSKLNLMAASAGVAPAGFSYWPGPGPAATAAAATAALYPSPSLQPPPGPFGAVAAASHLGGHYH
Particulars: protein: recombinant; tags: N-terminal GST; dsDNA, one strand shown. The essentials:
as §1

For another experiment, the target named is T2, ETV2 (Homo sapiens, UniProt O00321 1-342).
T2 sequence: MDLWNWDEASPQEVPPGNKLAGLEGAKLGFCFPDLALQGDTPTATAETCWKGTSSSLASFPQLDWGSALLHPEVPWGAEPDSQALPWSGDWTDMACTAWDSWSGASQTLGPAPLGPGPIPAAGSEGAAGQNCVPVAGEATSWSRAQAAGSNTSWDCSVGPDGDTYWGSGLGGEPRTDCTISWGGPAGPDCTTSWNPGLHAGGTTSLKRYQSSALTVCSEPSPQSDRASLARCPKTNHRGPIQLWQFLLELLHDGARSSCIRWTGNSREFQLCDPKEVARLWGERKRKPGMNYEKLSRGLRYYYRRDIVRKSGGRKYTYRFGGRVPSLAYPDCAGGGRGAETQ
As to conditions: protein: recombinant; tags: N-terminal GST; dsDNA, one strand shown. In outline: as §1

The next experiment deals with CRX (Homo sapiens, UniProt O43186 1-299). As to conditions: protein: recombinant; tags: N-terminal GST; dsDNA, one strand shown. The essentials:
as §1

The next experiment deals with T3, ELF5 (Homo sapiens, UniProt Q9UKW6-2 1-255).
T3 sequence: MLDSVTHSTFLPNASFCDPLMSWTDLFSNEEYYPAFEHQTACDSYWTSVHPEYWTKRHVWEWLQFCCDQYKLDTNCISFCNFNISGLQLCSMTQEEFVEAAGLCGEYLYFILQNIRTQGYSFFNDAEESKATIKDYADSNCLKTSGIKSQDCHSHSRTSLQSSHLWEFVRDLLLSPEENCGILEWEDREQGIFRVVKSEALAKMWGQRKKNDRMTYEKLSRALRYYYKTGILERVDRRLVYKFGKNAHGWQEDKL
As to conditions: protein: recombinant; tags: N-terminal GST; dsDNA, one strand shown. In outline:
as §1

Another experiment has as its target HSF1 (Homo sapiens, UniProt Q00613 1-529). As to conditions: protein: recombinant; tags: N-terminal GST; chain copies: 3; dsDNA, one strand shown. In outline: as §1
In another experiment the target is T4, FLI1 (Homo sapiens, UniProt Q01543 1-452).
T4 sequence: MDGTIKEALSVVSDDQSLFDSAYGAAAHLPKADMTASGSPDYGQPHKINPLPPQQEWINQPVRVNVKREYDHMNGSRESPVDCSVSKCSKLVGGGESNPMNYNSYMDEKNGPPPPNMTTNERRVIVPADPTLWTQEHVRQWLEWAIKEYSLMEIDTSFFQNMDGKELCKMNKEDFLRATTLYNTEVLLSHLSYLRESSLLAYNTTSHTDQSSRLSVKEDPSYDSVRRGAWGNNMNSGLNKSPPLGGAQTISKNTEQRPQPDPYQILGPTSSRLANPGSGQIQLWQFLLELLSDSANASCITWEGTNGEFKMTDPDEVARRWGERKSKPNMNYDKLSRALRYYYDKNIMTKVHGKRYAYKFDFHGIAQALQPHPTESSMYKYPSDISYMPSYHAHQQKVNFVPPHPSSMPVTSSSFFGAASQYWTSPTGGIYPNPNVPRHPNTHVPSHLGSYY
As to conditions: protein: recombinant; tags: N-terminal GST; dsDNA, one strand shown. The essentials: as §1

Chain of HSF1 (Q00613 whole entry): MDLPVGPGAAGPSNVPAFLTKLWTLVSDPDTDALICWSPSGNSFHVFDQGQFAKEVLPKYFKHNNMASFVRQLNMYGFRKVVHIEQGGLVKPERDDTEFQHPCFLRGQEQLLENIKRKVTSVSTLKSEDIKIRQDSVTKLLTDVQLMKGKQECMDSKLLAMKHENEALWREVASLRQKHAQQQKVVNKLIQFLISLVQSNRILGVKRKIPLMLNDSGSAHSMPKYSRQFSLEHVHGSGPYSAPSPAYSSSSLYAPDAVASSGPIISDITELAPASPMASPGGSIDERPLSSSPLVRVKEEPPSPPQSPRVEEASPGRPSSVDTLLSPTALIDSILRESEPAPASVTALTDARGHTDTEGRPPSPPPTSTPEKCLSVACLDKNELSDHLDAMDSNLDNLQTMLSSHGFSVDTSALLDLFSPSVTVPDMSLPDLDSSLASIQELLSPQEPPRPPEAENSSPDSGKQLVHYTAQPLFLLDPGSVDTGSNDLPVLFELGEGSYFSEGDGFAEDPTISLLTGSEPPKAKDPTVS
Chain of CRX (O43186 whole entry): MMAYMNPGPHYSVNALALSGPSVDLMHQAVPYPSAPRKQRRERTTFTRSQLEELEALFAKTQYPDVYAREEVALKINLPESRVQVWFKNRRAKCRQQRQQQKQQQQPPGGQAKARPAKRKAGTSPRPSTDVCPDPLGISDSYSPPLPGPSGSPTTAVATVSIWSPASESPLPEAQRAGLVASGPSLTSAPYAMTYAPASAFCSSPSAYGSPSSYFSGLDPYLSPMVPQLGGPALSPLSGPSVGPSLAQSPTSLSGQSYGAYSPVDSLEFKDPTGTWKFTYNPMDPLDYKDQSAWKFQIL

Regarding GCAGCT, the binding signal in the experiment with SPI1 was 1 fold enrichment (6-mer frequency, TF over GST control); with FEV, 1.09 fold enrichment (6-mer frequency, TF over GST control); in the experiment with ETV2, 1.06 fold enrichment (6-mer frequency, TF over GST control); in the experiment with CRX, 1 fold enrichment (6-mer frequency, TF over GST control).
Take GTACGA: the binding signal in the experiment with SPI1 is 1.05 fold enrichment (6-mer frequency, TF over GST control); with FEV, 1.01 fold enrichment (6-mer frequency, TF over GST control); in the experiment with ETV2 it was 1.07 fold enrichment (6-mer frequency, TF over GST control); in the experiment with ELF5, 1.03 fold enrichment (6-mer frequency, TF over GST control).
In the case of CGCGCG, the binding signal in the experiment with ETV2 was 1.05 fold enrichment (6-mer frequency, TF over GST control).
On to AGTAAA, for which the binding signal was 1.22 fold enrichment (6-mer frequency, TF over GST control) with SPI1; 1.09 fold enrichment (6-mer frequency, TF over GST control) with HSF1; 1.06 fold enrichment (6-mer frequency, TF over GST control) with ELF5.
GCTAGA: the binding signal was 1.96 fold enrichment (6-mer frequency, TF over GST control) with HSF1 and 1.15 fold enrichment (6-mer frequency, TF over GST control) in the experiment with CRX.
On to AGTCCC, for which the binding signal with SPI1 was 1.26 fold enrichment (6-mer frequency, TF over GST control); in the experiment with FEV, 1.09 fold enrichment (6-mer frequency, TF over GST control); with ELF5 it was 1.06 fold enrichment (6-mer frequency, TF over GST control).
As for GGGGCT, the binding signal in the experiment with CRX was 1.11 fold enrichment (6-mer frequency, TF over GST control).
Turning to GCGAAA, the binding signal with SPI1 was 1.02 fold enrichment (6-mer frequency, TF over GST control); in the experiment with HSF1, 1.26 fold enrichment (6-mer frequency, TF over GST control).
As for CGCCCA, the binding signal with FEV is 1.02 fold enrichment (6-mer frequency, TF over GST control).
For AGCACA, the binding signal with SPI1 is 1.06 fold enrichment (6-mer frequency, TF over GST control); in the experiment with FEV, 1.12 fold enrichment (6-mer frequency, TF over GST control); with ETV2 it was 1.12 fold enrichment (6-mer frequency, TF over GST control); with ELF5 it was 1.05 fold enrichment (6-mer frequency, TF over GST control).
Take ACTCAG: the binding signal is 1.02 fold enrichment (6-mer frequency, TF over GST control) in the experiment with FEV and 1.09 fold enrichment (6-mer frequency, TF over GST control) in the experiment with ETV2.
For the sequence ACGCTC, in the experiment with ETV2, the binding signal was 1.02 fold enrichment (6-mer frequency, TF over GST control).
Regarding TCGAAC, the binding signal with HSF1 is 2 fold enrichment (6-mer frequency, TF over GST control); with ETV2, 1.03 fold enrichment (6-mer frequency, TF over GST control); with CRX, 1.07 fold enrichment (6-mer frequency, TF over GST control); with ELF5, 1.04 fold enrichment (6-mer frequency, TF over GST control).
As for GTCTAT, the binding signal in the experiment with SPI1 is 1.03 fold enrichment (6-mer frequency, TF over GST control); in the experiment with ETV2, 1 fold enrichment (6-mer frequency, TF over GST control); with ELF5, 1.08 fold enrichment (6-mer frequency, TF over GST control).
With CAGCCC, the binding signal in the experiment with SPI1 was 1.03 fold enrichment (6-mer frequency, TF over GST control); in the experiment with FEV, 1.13 fold enrichment (6-mer frequency, TF over GST control); in the experiment with ETV2 it was 1.27 fold enrichment (6-mer frequency, TF over GST control); with ELF5 it was 1.01 fold enrichment (6-mer frequency, TF over GST control).
In the case of AGCCAC, the binding signal with SPI1 is 1.03 fold enrichment (6-mer frequency, TF over GST control); in the experiment with FEV it was 1.04 fold enrichment (6-mer frequency, TF over GST control); with ETV2, 1.07 fold enrichment (6-mer frequency, TF over GST control).
With CATAAG, the binding signal in the experiment with HSF1 is 1.13 fold enrichment (6-mer frequency, TF over GST control); with CRX, 1.42 fold enrichment (6-mer frequency, TF over GST control).
With ACACGG, the binding signal in the experiment with ELF5 is 1.15 fold enrichment (6-mer frequency, TF over GST control).
Turning to TGGAAC, the binding signal with FEV is 1.02 fold enrichment (6-mer frequency, TF over GST control); with HSF1 it was 1.86 fold enrichment (6-mer frequency, TF over GST control).
On to GCCCCG, for which the binding signal in the experiment with SPI1 is 1.08 fold enrichment (6-mer frequency, TF over GST control); with FEV it was 1.12 fold enrichment (6-mer frequency, TF over GST control); with ETV2, 1.06 fold enrichment (6-mer frequency, TF over GST control).
AGTGCA: the binding signal is 1.47 fold enrichment (6-mer frequency, TF over GST control) with SPI1; 1.15 fold enrichment (6-mer frequency, TF over GST control) in the experiment with FEV; 1.04 fold enrichment (6-mer frequency, TF over GST control) with ETV2; 1.1 fold enrichment (6-mer frequency, TF over GST control) in the experiment with ELF5.
For CGCGCC, the binding signal is 1.08 fold enrichment (6-mer frequency, TF over GST control) in the experiment with FEV and 1.03 fold enrichment (6-mer frequency, TF over GST control) with ELF5.
Take CACAGC: the binding signal was 1.03 fold enrichment (6-mer frequency, TF over GST control) with FEV and 1.05 fold enrichment (6-mer frequency, TF over GST control) with ETV2.
For GGGAAA, the binding signal in the experiment with SPI1 was 1.05 fold enrichment (6-mer frequency, TF over GST control); with HSF1 it was 1.15 fold enrichment (6-mer frequency, TF over GST control); with ELF5, 1.42 fold enrichment (6-mer frequency, TF over GST control).
As to CAAACA, the binding signal with SPI1 was 1.14 fold enrichment (6-mer frequency, TF over GST control); with FEV, 1.1 fold enrichment (6-mer frequency, TF over GST control); in the experiment with ETV2, 1.13 fold enrichment (6-mer frequency, TF over GST control); with ELF5, 1.11 fold enrichment (6-mer frequency, TF over GST control).
Turning to GAACTG, the binding signal with SPI1 was 1.2 fold enrichment (6-mer frequency, TF over GST control); with ETV2 it was 1.02 fold enrichment (6-mer frequency, TF over GST control); with ELF5, 1.01 fold enrichment (6-mer frequency, TF over GST control).
For TGTTGT, the binding signal is 1.1 fold enrichment (6-mer frequency, TF over GST control) with SPI1; 1.11 fold enrichment (6-mer frequency, TF over GST control) with FEV; 1.05 fold enrichment (6-mer frequency, TF over GST control) in the experiment with ELF5.
As to CAATGT, the binding signal with FEV was 1 fold enrichment (6-mer frequency, TF over GST control).
In the case of TGGGTG, the binding signal was 1 fold enrichment (6-mer frequency, TF over GST control) with SPI1 and 1.04 fold enrichment (6-mer frequency, TF over GST control) in the experiment with ELF5.
With AGCTCG, the binding signal in the experiment with FEV is 1.03 fold enrichment (6-mer frequency, TF over GST control); with HSF1, 1.02 fold enrichment (6-mer frequency, TF over GST control); in the experiment with ETV2 it was 1 fold enrichment (6-mer frequency, TF over GST control).
Regarding GTACTG, the binding signal with SPI1 was 1.04 fold enrichment (6-mer frequency, TF over GST control).
For AGTACC, the binding signal with SPI1 was 1.03 fold enrichment (6-mer frequency, TF over GST control); with ETV2, 1.03 fold enrichment (6-mer frequency, TF over GST control); in the experiment with ELF5, 1.02 fold enrichment (6-mer frequency, TF over GST control).
For AAACAG, the binding signal with SPI1 was 1.13 fold enrichment (6-mer frequency, TF over GST control); in the experiment with ELF5 it was 1.03 fold enrichment (6-mer frequency, TF over GST control).
Turning to CATAGC, in the experiment with ETV2, the binding signal was 1.06 fold enrichment (6-mer frequency, TF over GST control).
On to CATAGT, for which the binding signal with ELF5 is 1 fold enrichment (6-mer frequency, TF over GST control).
CCAAGT: the binding signal in the experiment with FLI1 was 1.02 fold enrichment (6-mer frequency, TF over GST control).
For GTGCCT, the binding signal in the experiment with SPI1 was 1.15 fold enrichment (6-mer frequency, TF over GST control); with ETV2, 1.22 fold enrichment (6-mer frequency, TF over GST control).
Turning to GTTGGT, the binding signal with SPI1 is 1.02 fold enrichment (6-mer frequency, TF over GST control).
On to AGTCCT, for which the binding signal in the experiment with SPI1 was 1.2 fold enrichment (6-mer frequency, TF over GST control); with ETV2 it was 1.02 fold enrichment (6-mer frequency, TF over GST control); with ELF5, 1.17 fold enrichment (6-mer frequency, TF over GST control).
